Results on 20 compounds are retold here after PubChem BioAssay.

Values without a mark were called inactive. For some of these results: Results with a measured potency or affinity are listed apart. Active and inactive are the calls of the source. Unless noted, how the calls were made is not given here.

For orientation: inhibition means the relative decrease from the control value, in per cent.

The nature of test [1]: antimalarial activity against Dd2 strain (AID 2302;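 active means growth inhibition above 50% at the single 2 µM test dose, taken to imply half-maximal potency below 2 µM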;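 further: 0% = DMSO untreated growth and 100% = chloroquine plus artemisinin killed control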). Particulars: P. falciparum Dd2 in RBCs, LDH growth readout, 72 h; at 2 µM; active compounds read high.
Test [2] can be described thus: HepG2 cytotoxicity, primary screen, cytotoxicity control for P. falciparum antimalarial project, cell-based, ATP luminescence (AID 2303;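 active means inhibition above 50%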;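 further: 0% = DMSO wells and 100% = digitonin-killed cells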). Particulars: HepG2 viability, 24-48 h, at 10 µM, active compounds read high.
The target in test [3] is L-lactate dehydrogenase (Plasmodium falciparum (isolate CDC / Honduras)) (UniProt Q27743). Description: PfLDH activity inhibition – cell lysate, 3D7 strain, counter-screen for P. falciparum growth inhibition project (AID 2304).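 Further: 0% = vehicle and 100% = reference inhibitor.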 Particulars: P. falciparum 3D7 crude extract, LDH APAD/NBT absorbance; at 2 µM; active compounds read high. (In general: Counterscreens check selectivity or assay interference.)

The nature of test [4]: inhibition of 3D7 malaria parasite growth – strain 3D7 (AID 2306).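 Further: 0% = DMSO wells and 100% = chloroquine plus artemisinin control wells.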 Particulars: P. falciparum 3D7 erythrocytic growth, LDH absorbance, 72 h; at 2 µM; active compounds read high.
The target of test [5] is Calcium-dependent protein kinase 1 (Plasmodium falciparum (isolate 3D7)) (UniProt P62344). Description: PfCDPK1 kinase inhibitors, biochemical, TCAMS library (AID 1159585; cut-off not given, nearly all actives have IC50 up to about 0.98 µM;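 further: inhibitors leave more ATP so luminescence rises with inhibition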). Particulars: recombinant PfCDPK1, Kinase-Glo ATP depletion luminescence. (In Kinase-Glo more light means more ATP remaining.)
Test [6] has as its target Plasmodium falciparum protein kinase 6 (PK6, PF3D7_1337100) (UniProt Q8IDW1). In words: PfPK6 kinase inhibitors, biochemical, TCAMS library (AID 1159586). Particulars: recombinant PfPK6, Kinase-Glo ATP depletion luminescence.
The target in test [7] is Protein kinase 7 (PK7), Plasmodium falciparum 3D7 (PF3D7_0213400) (UniProt Q7YTF7). In words: inhibition of Plasmodium PK7 catalytic activity – biochemical, TCAMS antimalarial set, Kinase-Glo luminescence (AID 1159587). Particulars: recombinant PfPK7, Kinase-Glo ATP depletion luminescence.
For test [8], the target named is Calcium-dependent protein kinase 4 (Plasmodium falciparum (isolate 3D7)) (UniProt Q8IBS5). Description: PfCDPK4 kinase inhibitors, biochemical, TCAMS library (AID 1159588; cut-off not given, nearly all actives have IC50 up to about 0.91 µM). Particulars: recombinant PfCDPK4, Kinase-Glo ATP depletion luminescence.
Chain of Calcium-dependent protein kinase 4 (Plasmodium falciparum (isolate 3D7)) (Q8IBS5 whole entry, looked up): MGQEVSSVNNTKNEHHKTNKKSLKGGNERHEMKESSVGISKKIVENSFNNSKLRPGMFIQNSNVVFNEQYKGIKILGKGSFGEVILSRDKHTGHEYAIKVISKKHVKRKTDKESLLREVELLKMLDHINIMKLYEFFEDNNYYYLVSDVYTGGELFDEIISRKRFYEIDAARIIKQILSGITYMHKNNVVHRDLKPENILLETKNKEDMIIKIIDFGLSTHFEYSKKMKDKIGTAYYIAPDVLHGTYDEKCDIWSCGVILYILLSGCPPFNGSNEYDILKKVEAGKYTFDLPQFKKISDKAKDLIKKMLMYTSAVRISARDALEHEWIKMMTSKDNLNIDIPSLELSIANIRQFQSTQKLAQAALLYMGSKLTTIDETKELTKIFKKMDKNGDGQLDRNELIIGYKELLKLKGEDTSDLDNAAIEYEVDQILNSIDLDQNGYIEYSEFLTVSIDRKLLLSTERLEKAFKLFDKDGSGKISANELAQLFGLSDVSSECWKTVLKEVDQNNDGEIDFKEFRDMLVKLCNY

Chain of Protein kinase 7 (PK7), Plasmodium falciparum 3D7 (PF3D7_0213400) (Q7YTF7 1-343): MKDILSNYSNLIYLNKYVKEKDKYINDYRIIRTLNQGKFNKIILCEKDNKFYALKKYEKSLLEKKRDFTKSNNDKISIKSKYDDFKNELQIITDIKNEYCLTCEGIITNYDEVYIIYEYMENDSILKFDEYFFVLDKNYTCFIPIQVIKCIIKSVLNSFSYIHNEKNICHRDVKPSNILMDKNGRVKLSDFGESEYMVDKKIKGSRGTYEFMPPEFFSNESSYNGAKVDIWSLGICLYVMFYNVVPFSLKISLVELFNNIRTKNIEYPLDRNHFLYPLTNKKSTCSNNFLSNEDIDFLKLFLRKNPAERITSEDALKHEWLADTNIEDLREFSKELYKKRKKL
Chain of Calcium-dependent protein kinase 1 (Plasmodium falciparum (isolate 3D7)) (P62344 whole entry, looked up): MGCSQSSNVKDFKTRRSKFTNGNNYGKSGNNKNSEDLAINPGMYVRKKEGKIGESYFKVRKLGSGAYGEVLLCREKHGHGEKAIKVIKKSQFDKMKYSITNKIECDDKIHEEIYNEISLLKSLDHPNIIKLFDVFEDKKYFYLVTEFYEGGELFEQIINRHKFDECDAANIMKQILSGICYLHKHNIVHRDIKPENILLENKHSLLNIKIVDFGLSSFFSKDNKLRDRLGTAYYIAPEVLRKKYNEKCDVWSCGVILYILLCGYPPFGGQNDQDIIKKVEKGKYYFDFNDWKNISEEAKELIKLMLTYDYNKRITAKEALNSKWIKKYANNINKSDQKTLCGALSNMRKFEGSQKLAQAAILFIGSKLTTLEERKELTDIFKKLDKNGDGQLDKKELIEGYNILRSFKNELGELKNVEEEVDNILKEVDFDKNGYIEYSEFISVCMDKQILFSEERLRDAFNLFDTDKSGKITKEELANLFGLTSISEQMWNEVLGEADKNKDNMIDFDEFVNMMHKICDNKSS
Chain of Plasmodium falciparum protein kinase 6 (PK6, PF3D7_1337100) (Q8IDW1 1-305): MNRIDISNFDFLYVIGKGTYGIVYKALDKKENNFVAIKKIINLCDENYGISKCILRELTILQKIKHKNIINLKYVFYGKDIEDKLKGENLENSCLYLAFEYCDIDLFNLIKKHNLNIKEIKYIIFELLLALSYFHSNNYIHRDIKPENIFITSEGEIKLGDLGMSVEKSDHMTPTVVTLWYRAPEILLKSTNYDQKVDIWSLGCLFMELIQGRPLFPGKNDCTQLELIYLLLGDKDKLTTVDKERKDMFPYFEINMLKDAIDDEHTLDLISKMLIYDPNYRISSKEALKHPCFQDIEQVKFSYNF
Chain of L-lactate dehydrogenase (Plasmodium falciparum (isolate CDC / Honduras)) (Q27743 whole entry, looked up): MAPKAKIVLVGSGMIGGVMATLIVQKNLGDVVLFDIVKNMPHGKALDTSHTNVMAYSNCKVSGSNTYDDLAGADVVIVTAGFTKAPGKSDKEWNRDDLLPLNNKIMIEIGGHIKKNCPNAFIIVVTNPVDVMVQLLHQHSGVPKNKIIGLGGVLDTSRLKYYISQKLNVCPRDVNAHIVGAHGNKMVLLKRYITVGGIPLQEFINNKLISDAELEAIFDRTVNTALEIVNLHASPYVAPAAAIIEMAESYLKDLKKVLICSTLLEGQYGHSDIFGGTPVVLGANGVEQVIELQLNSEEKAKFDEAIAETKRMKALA

For `N/C(=N\c1ncccn1)Nc1cccc(Cc2ccccc2)n1`, the figures for the growth inhibition in test [1] and in test [4] were 34% and 90% (active), respectively. For the same compound, the inhibition was 51% (active) in test [2] and -2% in test [3]. The result in test [5], in test [6], in test [7] and in test [8] was inactive.
Turning to `CC(C)CNCc1ccc(-c2ccc(CN(C(=O)NCCc3ccccc3)C3CCN(Cc4ccccc4)CC3)cc2)cc1`, the results for the growth inhibition in test [1] and in test [4] were 62% (active) and 98% (active), respectively. Also, the inhibition in test [2] was 37%; in test [3] it was -3%. The result in test [5], in test [6], in test [7] and in test [8] was inactive.
Consider `CCn1c(-c2nonc2N)nc2cnc(Oc3cccc(NC(=O)c4ccc(OCCN5CCCCC5)cc4)c3)cc21`, for which the growth inhibition in test [1] is 7%; in test [4] it was 98% (active). The inhibition in test [2] is 16%; in test [3], -1%. Also, the outcome in test [5], in test [6], in test [7] and in test [8] was inactive.
In the case of `C=CC[C@@H](C(=O)OCC)[C@@H]1[C@@H](N(CC=C)C(=O)OC(C)(C)C)CCN1C(=O)OCc1ccccc1`, the growth inhibition in test [1] was 68% (active); in test [4], 92% (active). Also, the inhibition in test [2] is 2%; in test [3] it was 4%. Moreover, the result in test [5], in test [6], in test [7] and in test [8] was inactive.
In the case of `c1cncc(Oc2ccc(Nc3ccnc4cc(-c5cccc(CN6CCOCC6)c5)ccc34)cc2)c1`, the figures for the growth inhibition in test [1] and in test [4] were 100% (active) and 101% (active), respectively. The results for the inhibition in test [2] and in test [3] were 14% and 5%, respectively. Moreover, the result in test [5], in test [6], in test [7] and in test [8] was inactive.
In the case of `Cc1ccc(Cl)c2sc(N3CCN(C(=O)c4ccc([N+](=O)[O-])o4)CC3)nc12`, the growth inhibition in test [1] was 94% (active); in test [4], 97% (active). Besides, the results for the inhibition in test [2] and in test [3] were 21% and -5%, respectively. The outcome in test [5], in test [6], in test [7] and in test [8] was inactive.
`COc1cccc(CN2CCN(C(c3ccccc3)c3ccccc3)CC2)c1O`: the growth inhibition in test [1] is 98% (active); in test [4], 99% (active). For the same compound, the inhibition in test [2] is 6%; in test [3], 2%. Further, the outcome in test [5], in test [6], in test [7] and in test [8] was inactive.
Regarding `CC(C)(C)c1ccc(NC(=O)c2cccc(CN3CCCN(Cc4cccc(C#N)c4)CC3)c2)cc1`, the growth inhibition in test [1] was 12%; in test [4], 97% (active). Also, the inhibition in test [2] is 39%; in test [3], 4%. Moreover, the outcome in test [5], in test [6], in test [7] and in test [8] was inactive.
As to `CCCCc1ccc(C(=O)Nc2ccc3nc(N4CCN(CC)CC4)cc(C)c3c2)cc1`, the growth inhibition in test [1] is 13%; in test [4] it was 91% (active). The figures for the inhibition in test [2] and in test [3] were 32% and 4%, respectively. In addition, the outcome in test [5], in test [6], in test [7] and in test [8] was inactive.
As to `CCCNCc1c(O)ccc2c(CNCCC)c(O)ccc12`, the growth inhibition in test [1] was 9%; in test [4], 101% (active). In addition, the inhibition in test [2] is 24%; in test [3], -1%. In addition, the outcome in test [5], in test [6], in test [7] and in test [8] was inactive.
Take `COc1ccc(CCNc2nc(NCCc3cnc[nH]3)nc(NCc3cccc4ccccc34)n2)cc1OC`: the growth inhibition is 16% in test [1] and 98% (active) in test [4]. The results for the inhibition in test [2] and in test [3] were 2% and 3%, respectively. The outcome in test [5], in test [6], in test [7] and in test [8] was inactive.
`CCOc1ccc(Nc2ccc3nonc3c2S(=O)(=O)Nc2ccc(OCC)cc2)cc1`: the growth inhibition in test [1] is 93% (active); in test [4] it was 100% (active). Moreover, the inhibition is 6% in test [2] and -2% in test [3]. Further, the outcome in test [5], in test [6], in test [7] and in test [8] was inactive.
`Cc1cc(NC(=O)Nc2ccc3ccn(C)c3c2)c2ccccc2n1`: the growth inhibition in test [1] is 69% (active); in test [4] it was 102% (active). Besides, the results for the inhibition in test [2] and in test [3] were 11% and -1%, respectively. Moreover, the result in test [5], in test [6], in test [7] and in test [8] was inactive.
With `CCCN(Cc1nnc(-c2cccs2)o1)C(=O)C1COc2ccccc2O1` (stereo not given), the figures for the growth inhibition in test [1] and in test [4] were 49% and 87% (active), respectively. The inhibition was 1% in test [2] and 0% in test [3]. For the same compound, the outcome in test [5], in test [6], in test [7] and in test [8] was inactive.
Regarding `Cc1cccc2[nH]c(-c3cccc(-c4cccc(CNCCNC(=O)c5ccnn5C)c4)c3)nc12`, the values for the growth inhibition in test [1] and in test [4] were 71% (active) and 100% (active), respectively. For the same compound, the inhibition was 26% in test [2] and -3% in test [3]. For the same compound, the outcome in test [5], in test [6], in test [7] and in test [8] was inactive.
As to `COc1ccc(-c2csc3ncnc(Cl)c23)cc1OC`, the growth inhibition in test [1] was 84% (active); in test [4], 93% (active). Besides, the inhibition in test [2] was -25%; in test [3] it was 4%. The outcome in test [5], in test [6], in test [7] and in test [8] was inactive.
Take `CC(Nc1cc(-c2ccccn2)nc(-c2ccccn2)n1)c1ccccc1` (stereo not given): the growth inhibition in test [1] is 98% (active); in test [4], 85% (active). Also, the inhibition is 61% (active) in test [2] and -3% in test [3]. The result in test [5], in test [6], in test [7] and in test [8] was inactive.
As for `COc1ccc(CNC2Cc3ccccc3C2)cc1-c1ccc(S(=O)(=O)NCc2ccccc2)s1`, the growth inhibition is 25% in test [1] and 97% (active) in test [4]. Also, the results for the inhibition in test [2] and in test [3] were 22% and 4%, respectively. The outcome in test [5], in test [6], in test [7] and in test [8] was inactive.
Take `Cc1cc(N[C@@H](Cc2ccccc2)C(=O)NCCOc2ccccc2)nc(NCCOc2ccccc2)n1`: the growth inhibition in test [1] is 24%; in test [4], 98% (active). Besides, the values for the inhibition in test [2] and in test [3] were -1% and -4%, respectively. Further, the result in test [5], in test [6], in test [7] and in test [8] was inactive.
As for `Cc1cc(N)c2cc(NC(=O)c3cc4ccccc4s3)ccc2n1`, the growth inhibition in test [1] is 99% (active); in test [4], 101% (active). The inhibition in test [2] was 100% (active); in test [3] it was 2%. Also, the result in test [5], in test [6], in test [7] and in test [8] was inactive.
